PubChem BioAssay (Tox21)
Activity calls are given as the source filed them. The call rests on the fitted dose curve; in most records, active means well fitted curve in the direction sought with a large enough effect in the repeat runs; inconclusive means weak or mixed curves; inactive means flat fitted curve, though single readings scatter.
On the % scale 0 is the no-effect control and ±100 the full control effect.

Assay: qHTS assay to test for compound auto fluorescence at 535 nm (green) in HepG2 cell free culture (AID 720686)
Details: Cell-free medium, green autofluorescence 485/535 nm; series mostly up to 91.3 µM; fluorescence, % of fluorescein control: at the top concentration
Description: U.S. Tox21 Program National Center for Advancing Translational Sciences [NCATS] NIH Chemical Genomics Center [NCGC] U.S. Environmental Protection Agency [EPA] National Institutes of Environmental Health Sciences [NIEHS] National Toxicology Program [NTP] U.S. Food and Drug Administration [FDA] Tox21 Assay Overview: Compound auto fluorescence often interferes with screening of the compound library against various biological targets and signaling pathways. Some of these compounds may have fluorophoric properties. Such properties may interfere with the assay outputs resulting in false positives and/or negatives. To decrease such complications and ensure the compound activities are relevant in terms of biological response, the Tox21 10K compound library was screened for auto fluorescence. From the fluorophores used as reporter signals in our screening assays, the auto fluorescence equivalencies of compounds against three fluorophores have been evaluated: Triamterene, Fluorescein and Rose Bengal sodium for blue, green and red fluorescence, respectively. The fluorescence intensities were measured using Excitation/Emission wavelengths at 405/460nm, 485/535nm and 540/590nm for blue, green and red labels, respectively. This assay includes the green fluorescence data.
Tox21 Assay Protocol Summary: 5 uL of culture medium (MEM containing 10% FBS) per well was dispensed into black wall/clear bottom 1536-well plates using a Multidrop Combi Dispenser (ThermoFisher Scientific, Waltham, MA). After 23 nL compound or DMSO vehicle was transferred into assay plate by a pintool work station (Kalypsys, San Diego, CA), fluorescence intensities in the assay plates were measured by an Envision (PerkinElmer, Shelton, CT) plate reader using three labels for measuring blue, green and red fluorescence at […] 460, 535 and 590nm respectively.
In the case of `CCC(C)(CCCC(C)C)OC(C)=O` (stereo not given), the “fluorescence, % of fluorescein control” value is reported as 0.144% (inactive). For `CC(COc1ccccc1)NN` (stereo not given), the “fluorescence, % of fluorescein control” value was -0.202% [at 46 µM] (inactive). For `Cc1nc2ccc(CN(C)c3ccc(C(=O)N[C@@H](CCC(=O)O)C(=O)O)s3)cc2c(=O)[nH]1`, the outcome was “inactive”. For `CC(C)(C)C(=O)c1ccccc1`, the “fluorescence, % of fluorescein control” value was -0.007% (inactive). In the case of `CC(C)(N)C#N`, the “fluorescence, % of fluorescein control” value is reported as 0.0146% [at 95.7 µM] (inactive). In the case of `NC(=O)Cc1cccc2ccccc12`, the “fluorescence, % of fluorescein control” value is reported as 0.0747% (inactive). With `C[N+]1(C)[C@@H]2CC(OC(=O)[C@H](CO)c3ccccc3)C[C@H]1[C@@H]1O[C@@H]12` (stereo not given in full) the “fluorescence, % of fluorescein control” value was -0.0206% [at 46 µM] (inactive). For `COc1cc2c(cc1OC)-c1cc3ccc(OC)c(OC)c3c[n+]1CC2`, the “fluorescence, % of fluorescein control” value was 0.0776% (inactive). With `CCCn1cc[n+](C)c1C` the “fluorescence, % of fluorescein control” value was 0.0019% [at 95.7 µM] (inactive). With `O=S(=O)(O)c1cc(O)c(O)c(S(=O)(=O)O)c1` the “fluorescence, % of fluorescein control” value was -0.0005% (inactive). For `FB(F)F`, the “fluorescence, % of fluorescein control” value was -0.0685% [at 95.7 µM] (inactive). With `CCOC(=O)OC(C)OC1=C(C(=O)Nc2ccccn2)N(C)S(=O)(=O)c2ccccc21` (stereo not given) the “fluorescence, % of fluorescein control” value was -0.047% [at 46 µM] (inactive). With `CC(C)C[C@@H](N)C(=O)O` the “fluorescence, % of fluorescein control” value was -0.0181% [at 46 µM] (inactive). In the case of `O=CN(CCO)CCO`, the “fluorescence, % of fluorescein control” value is reported as 0.0258% (inactive). With `CCCCCCCCCCCCSC` the “fluorescence, % of fluorescein control” value was -0.0048% (inactive). For `Cc1ccc(-c2ncc(Cl)cc2-c2ccc(S(C)(=O)=O)cc2)cn1`, the “fluorescence, % of fluorescein control” value was -0.0218% [at 46 µM] (inactive). With `CN(C)C(=O)Oc1cccc([N+](C)(C)C)c1` the “fluorescence, % of fluorescein control” value was 0.167% [at 46 µM] (inactive). With `Cc1ccnc(NS(=O)(=O)c2ccc(N)cc2)n1` the fluorescence, % of fluorescein control was 0.0314% [at 18.6 µM] (inactive). For `CO[Si](C)(OC)c1ccccc1`, the “fluorescence, % of fluorescein control” value was -0.0416% (inactive). For `CNCCO`, the “fluorescence, % of fluorescein control” value was -0.0168% (inactive). With `CCC(=O)OCc1ccccc1` the “fluorescence, % of fluorescein control” value was 0.0175% (inactive). In the case of `COc1cc(C(=O)OC(COCCC(C)C)CN2CCOCC2)cc(OC)c1OC` (stereo not given), the “fluorescence, % of fluorescein control” value is reported as -0.0217% [at 46 µM] (inactive). With `O=C(CO)[C@@H](O)[C@H](O)[C@H](O)CO` the outcome was “inactive”. With `CC1=NS(=O)(=O)c2cc(Cl)ccc2N1` the “fluorescence, % of fluorescein control” value was 0.0045% [at 46 µM] (inactive). With `CN1CC(=O)N/C1=N/C(=O)Nc1cccc(Cl)c1` the outcome was “inactive”. In the case of `O=S(=O)(O)c1cccc(S(=O)(=O)O)c1`, the “fluorescence, % of fluorescein control” value is reported as -0.0451% (inactive). In the case of `CCCCCCCCN1CCCC1=O`, the “fluorescence, % of fluorescein control” value is reported as -0.167% (inactive). With `CCCCCC(C)N` (stereo not given) the “fluorescence, % of fluorescein control” value was -0.0087% [at 46 µM] (inactive). With `CC(=O)NC(=O)c1ccccc1O` the “fluorescence, % of fluorescein control” value was -0.0193% [at 46 µM] (inactive). In the case of `CCCCS(=O)(=O)N[C@@H](Cc1ccc(OCCCCC2CCNCC2)cc1)C(=O)O`, the “fluorescence, % of fluorescein control” value is reported as -0.127% [at 46 µM] (inactive). With `COc1cc(C)nc(-n2nc(C)cc2OC)n1` the fluorescence, % of fluorescein control was -0.0352% [at 18.6 µM] (inactive). For `COc1ccc2cc1Oc1cc3c(cc1OC)CC[N+](C)(C)[C@H]3Cc1ccc(cc1)Oc1c(OC)c(OC)cc3c1[C@@H](C2)[N+](C)(C)CC3`, the “fluorescence, % of fluorescein control” value was -0.081% [at 46 µM] (inactive). With `Nc1ccn([C@@H]2O[C@H](CO)[C@@H](O)C2(F)F)c(=O)n1` the “fluorescence, % of fluorescein control” value was 0.0017% [at 46 µM] (inactive). For `CN1CCN(c2cc3c(nn2)Oc2ccccc2N3C)CC1`, the “fluorescence, % of fluorescein control” value was -0.0275% [at 46 µM] (inactive). For `O=C(O)CC(C(=O)O)S(=O)(=O)O` (stereo not given), the “fluorescence, % of fluorescein control” value was -0.0179% (inactive). With `Clc1cc(Cl)c(Cl)nc1Cl` the “fluorescence, % of fluorescein control” value was -0.0944% (inactive). With `Cc1ncc(COP(=O)(O)O)c(C=O)c1O` the “fluorescence, % of fluorescein control” value was -0.0202% [at 46 µM] (inactive). With `NC(=O)N1c2ccccc2CC(=O)c2ccccc21` the “fluorescence, % of fluorescein control” value was 0.0445% [at 46 µM] (inactive). In the case of `Cc1ccc(C(=O)c2ccccc2)cc1`, the “fluorescence, % of fluorescein control” value is reported as -0.0373% (inactive). With `CN(C)[C@@H]1C(=O)C(C(=O)NCN2CCCC2)=C(O)[C@@]2(O)C(=O)C3=C(O)c4c(O)cccc4[C@@](C)(O)C3C[C@@H]12` (stereo not given in full) the outcome was “inactive”.
